In the antibiotic and cytotoxicity screens of Wong et al. (2023):
In all, about 39,000 compounds went through this assay and about 3,300 (8.5%) were called active. This excerpt belongs to a sample that is enriched for actives.

Tested on: HepG2
Assay: cytotoxicity call (relative viability < 0.9)
Conditions: 10 µM

SMILES	cytotoxicity call
CNC[C@H]1Oc2cc(C#CC(C)(C)O)ccc2S(=O)(=O)N([C@H](C)CO)C[C@H]1C	inactive
COCC(=O)N1CC[C@]2(CC1)CN([C@H](CO)c1c2c2ccc(cc2n1C)OC)C(=O)CN1CCOCC1	inactive
O=C(NC1CCC1)[C@H]1[C@H](CO)[C@H]2Cn3c(cccc3=O)[C@H]2N1CC1CCOCC1	inactive
C[C@H]1CN([C@@H](C)CO)C(=O)c2cc(NC(=O)C3CCCCC3)ccc2O[C@H]1CN(C)C(=O)Nc1ccc(C(F)(F)F)cc1	inactive
NC[C@H]1OB(O)c2c(OCCO)ccc(Cl)c21	inactive
CN1CCN(C(=O)C[C@H]2CC[C@@H]3[C@H](COC[C@H](O)CN3S(=O)(=O)c3cccc(Cl)c3)O2)CC1	inactive
C[C@@H]1CCCCO[C@@H](CN(C)Cc2ccc3c(c2)OCO3)[C@H](C)CN([C@H](C)CO)C(=O)c2cc(NS(=O)(=O)c3ccc(F)cc3)ccc2O1	inactive
Nc1c(O)cccc1C(=O)O	inactive
C[C@@H](O)CNC(=O)C(=O)NC(C)(C)C	inactive
CCN(CC)CCNc1ccc(CO)c2sc3ccccc3c(=O)c12	active
C[C@@H]1CCCCO[C@H](CN(C)C(=O)c2ccccc2)[C@@H](C)CN([C@H](C)CO)C(=O)c2cc(NS(=O)(=O)c3ccc(F)cc3)ccc2O1	inactive
C[C@@H]1CCCCO[C@H](CN(C)CC2CCCCC2)[C@H](C)CN([C@H](C)CO)C(=O)c2cc(NC(=O)Nc3ccc(C(F)(F)F)cc3)ccc2O1	active
COc1ccc(C=Cc2cc(O)cc(O[C@@H]3O[C@H](CO)[C@@H](O)[C@H](O)[C@H]3O)c2)cc1	inactive
CC(C)NC(=O)Nc1ccc2c(c1)C(=O)N([C@H](C)CO)C[C@H](C)[C@H](CN(C)C(=O)Nc1ccccc1)OCCCC[C@H](C)O2	inactive
C[C@H]1CN([C@@H](C)CO)C(=O)c2cc(NS(C)(=O)=O)ccc2O[C@H]1CN(C)S(C)(=O)=O	inactive
C[C@H](O)C#Cc1ccc2c(c1)O[C@H](CN(C)C(=O)CN(C)C)[C@@H](C)CN([C@@H](C)CO)S2(=O)=O	inactive
C[C@@H]1CN([C@@H](C)CO)C(=O)c2cccc(NS(=O)(=O)c3ccccc3)c2O[C@@H]1CN(C)Cc1ccncc1	inactive
C[C@H](CO)N1C[C@H](C)[C@@H](CN(C)C(=O)Nc2ccc(C(F)(F)F)cc2)OCCCC[C@H](C)Oc2ccc(NS(=O)(=O)c3ccccc3)cc2C1=O	inactive
CON=C(C(=O)N[C@@H]1C(=O)N2C(C(=O)O)=C(CSc3nc(=O)c(O)nn3C)CS[C@H]12)c1csc(N)n1	inactive
CO[C@H]1O[C@H](CO)[C@@H](OC(=O)Nc2cccc(F)c2)[C@@H]2OC(=O)[C@H](Cc3cccc(Br)c3)C/C=C/C[C@@H](Cc3cccc(Br)c3)C(=O)O[C@@H]12	inactive
O.O=C(O)C1C(O)CCC2CN3CCc4c([nH]c5ccccc45)C3CC21 (centres undefined)	inactive
C[C@H]1CCCCO[C@H](CN(C)C(=O)Nc2cccc3ccccc23)[C@@H](C)CN([C@@H](C)CO)C(=O)c2cc(NS(=O)(=O)c3ccc(F)cc3)ccc2O1	active
C[C@H](CO)N1C[C@H](C)[C@@H](CN(C)C(=O)c2ccncc2)OCCCC[C@H](C)Oc2ccc(NS(=O)(=O)c3cn(C)cn3)cc2C1=O	inactive
C[C@@H]1CCCCO[C@@H](CN(C)C(=O)Nc2ccc(C(F)(F)F)cc2)[C@H](C)CN([C@H](C)CO)C(=O)c2cc(N(C)C)ccc2O1	active
CN(C)CC(=O)N1CC2(C1)[C@@H](c1ccccc1)[C@@H](CO)N2S(C)(=O)=O	inactive
COc1ccc2c3c([nH]c2c1)[C@@H](CO)N(C[C@]13CCN(CCc2ccccc2)CC1)C(=O)CN1CCOCC1	inactive
NC(=O)CC[C@H]1CCCNC1	inactive

SMILES	cytotoxicity call
COc1ccc([C@@H]2C/C=C\C[C@@H](c3cccc(Cl)c3)NC(=O)[C@@H](c3ccccc3)CC(=O)N2)c(OC)c1	inactive
C[C@H](CO)N1C[C@H](C)[C@@H](CN(C)CC2CCCCC2)Oc2c(NC(=O)Nc3ccc(C(F)(F)F)cc3)cccc2C1=O	inactive
C[C@@H]1CN([C@@H](C)CO)C(=O)Cc2cc(NS(=O)(=O)c3cn(C)cn3)ccc2O[C@H]1CN(C)C(=O)NC1CCCCC1	inactive
Cc1ccc(NC(=O)CC(C)C)cc1	inactive
COc1ccc(CN(C)C[C@@H]2OCCCC[C@@H](C)Oc3ccc(NS(=O)(=O)c4ccc(F)cc4)cc3C(=O)N([C@@H](C)CO)C[C@H]2C)cc1	inactive
C[C@H](O)C#Cc1ccc2c(c1)O[C@@H](CN(C)C(=O)Nc1ccccc1)[C@@H](C)CN([C@@H](C)CO)S2(=O)=O	inactive
C[C@@H]1CN([C@@H](C)CO)C(=O)Cc2cc(NC(=O)CCC(F)(F)F)ccc2O[C@H]1CN(C)Cc1ccc(-c2ccccc2)cc1	inactive
C[C@@H]1CN([C@H](C)CO)C(=O)c2cc(NC(=O)C3CCCCC3)ccc2O[C@@H](C)CCCCO[C@@H]1CN(C)C(=O)c1ccncc1	inactive
CC(C)(C)[S@](=O)N1Cc2cc(C(=O)N3CCCCC3)nc(-c3cccc(-c4cccc(C#N)c4)c3)c2[C@@H]1CCO	inactive
O=C(C[C@@H]1CC[C@H]2[C@@H](COC[C@H](O)CN2S(=O)(=O)c2cccc(F)c2)O1)NCCCN1CCOCC1	inactive
CC(C)NC(=O)Nc1ccc2c(c1)CC(=O)N([C@@H](C)CO)C[C@H](C)[C@@H](CN(C)Cc1ccc(-c3ccccc3)cc1)O2	active
C[C@@H]1CCCCO[C@H](CN(C)CC2CC2)[C@H](C)CN([C@@H](C)CO)C(=O)c2cc(NC(=O)Nc3ccccc3)ccc2O1	inactive
COC(=O)[C@H](Cc1ccccc1)N1CC(/C=C/C2CC2)=C[C@@H]1[C@@H](O)CCn1cc(-c2ccc(C(=O)NO)s2)nn1	inactive
C[C@@H]1CN([C@@H](C)CO)C(=O)c2cc(NS(=O)(=O)c3ccc(F)cc3)ccc2O[C@@H](C)CCCCO[C@@H]1CN(C)C(=O)Cc1ccccc1	inactive
C[C@@H]1CCCCO[C@H](CN(C)C(=O)NC2CCCCC2)[C@@H](C)CN([C@H](C)CO)C(=O)c2cc(NC(=O)Nc3ccc(F)cc3)ccc2O1	inactive
C=CCC[C@@H](Cc1ccc(F)cc1)C(=O)OC[C@@H](Cc1c[nH]c2ccccc12)NC(=O)[C@@H](CC=C)CC(=O)N(CCO)Cc1ccccc1	active
CSc1ncc(C(=O)NN)n1C	inactive
C[C@H](CO)N1C[C@H](C)[C@H](CN(C)C(=O)Nc2cccc3ccccc23)Oc2c(NC(=O)Nc3ccc(C(F)(F)F)cc3)cccc2C1=O	active
C[C@@H]1COCCC(=O)N1	inactive
COc1ccc(NC(=O)N(C)C[C@@H]2Oc3ccc(NS(=O)(=O)c4c(C)noc4C)cc3C(=O)N([C@@H](C)CO)C[C@@H]2C)cc1	active
C[C@@H]1CN([C@H](C)CO)C(=O)CCCn2nncc2CO[C@@H]1CN(C)C(=O)Nc1ccccc1C(F)(F)F	inactive
C[C@@H]1CN([C@@H](C)CO)C(=O)Cc2cc(NC(=O)CCCCCC(=O)Nc3ccccc3N)ccc2O[C@H]1CN(C)Cc1ccc(C(F)(F)F)cc1	inactive
CN1CCN(CCO)C(=O)C12CCN([C@H]1CCOC1)CC2	inactive
COc1cc2c(cc1OC)CN(C(=O)[C@@H]1[C@H]3C(=O)O[C@H](c4ccccc4)[C@H](c4ccccc4)N3[C@H](c3ccc(O)cc3)[C@@]13C(=O)Nc1ccc(C#CC4(O)CCCCCC4)cc13)CC2	inactive
COC(=O)[C@H](Cc1ccccc1)N1CC2=C[C@@H](C3CC3)n3c(=O)n(C)c(=O)n3[C@H]2[C@@H]1[C@@H](O)CCn1cc(COc2ccccc2/C=C(C)/C=C/C(=O)NO)nn1	inactive
Cc1nc(-c2ccc(OCC(C)C)c(C#N)c2)sc1C(=O)O	active
C[C@H](CO)N1C[C@H](C)[C@@H](CN(C)Cc2ccc(C(=O)Nc3ccccc3N)cc2)Oc2c(NC(=O)Nc3ccccc3)cccc2C1=O	inactive
